# From PubChem BioAssay (Tox21)
# Results filed as inconclusive are left out. Where a call stands in place of a potency, no number is given. Unmarked numbers belong to inactive results. Active and inactive are the calls of the source. Calls come from the whole dose curve; as a rule, active = well fitted cell-killing curve with a large enough effect in the repeat runs; inconclusive = weak or mixed curves, or effect the other way; inactive = flat fitted curve, though single readings scatter.
# Test: qHTS assay to identify small molecule antagonists of the estrogen receptor alpha (ER-alpha) signaling pathway using the BG1 cell line in the presence of 0.1 nM 17-beta-estradiol - cell viability counter screen (AID 1259241); note: nearly all actives have a fitted effect of over 40% in size
# Conditions: VM7Luc4E2 (BG1) viability, CellTiter-Fluor protease, 22 h, 0.1 nM estradiol agonist added; series mostly up to 92.4 µM
# Excerpt: National Center for Advancing Translational Sciences [NCATS]
# NIH Chemical Genomics Center [NCGC]
# U.S. Environmental Protection Agency [EPA]
# National Institutes of Environmental Health Sciences [NIEHS]
# National Toxicology Program [NTP]
# U.S. Food and Drug Administration [FDA]
# Estrogen receptor (ER), a member of the nuclear hormone receptor plays an important role in development, metabolic homeostasis and reproduction. Two subtypes of ER, ER-alpha and ER-beta, have similar expression patterns with some uniqueness in both types. Endocrine disrupting chemicals (EDCs) and their interactions with steroid hormone receptors like ER causes disruption of normal endocrine function. Therefore, it is important to understand the effect of environmental chemicals in ER signaling pathway. For identifying ER antagonists, VM7Luc4E2 cell line was used to screen against Tox21 compound libraries.
# VM7Luc4E2 cell line (provided by Denison MS, University of California) endogenously express full-length ER-alpha and is stably transfected with a plasmid containing four estrogen responsive elements (ERE) upstream of a luciferase reporter gene. The current screening for identification of ER-alpha inhibitors against Tox21 compound libraries used lower concentration (0.1 nM) of 17beta-Estradiol as a stimulator. The cytotoxicity of the Tox21 compound libraries against VM7Luc4E2 cell line was tested by measuring live-cell protease activity using CellTiter-Fluor assay in the same wells.
# Tox21 Assay Protocol Summary:
# VM7Luc4E2 cells were cultured in phenol red free assay medium containing 10% charcoal stripped FBS for 5 days prior to the assay. The cells were dispensed at 4,000 cells/well in 4 uL of assay medium into white wall/solid-bottom 1536-well plates (Corning Life Sciences, Corning, NY) using a Multidrop Combi (ThermoFisher Scientific, Waltham, MA) dispenser. After the assay plates were incubated at 37C and 5% CO2 for 24 hr, 23 nL of compounds dissolved in DMSO, positive controls or DMSO only was transferred to the assay plates by a Pintool station (Kalypsys, San Diego, CA). The transfer of compounds was followed by the addition of 1 uL of 0.1 nM (final concentration) agonist (17beta-Estradiol)/assay medium using a Flying Reagent Dispenser (FRD, Aurora Discovery, San Diego, CA). The plates were incubated at 37C and 5% CO2 for 22 hr. For cytotoxicity assay, 1 uL of CellTiter-Fluor reagent (Promega Corporation, Madison, WI) was added to each well using the FRD and after 30 min incubation at 37C and 5% CO2, The fluorescence intensity was measured using ViewLux plate reader (PerkinElmer, Shelton, CT).
SMILES,Potency,"activity change, negative = cytotoxicity"
CCCC(=O)C(C)=O,inactive,–
CCCCCCOC(=O)CC,inactive,–
CC(CO)c1ccccc1 (stereo not given),inactive,–
C[C@H](CCC(=O)O)[C@H]1CC[C@H]2[C@@H]3C(=O)C[C@@H]4CC(=O)CC[C@]4(C)[C@H]3CC(=O)[C@]12C,inactive,–
COC(=O)[C@@H]1[C@H]2C[C@H]3c4[nH]c5ccccc5c4CCN3C[C@@H]2CC[C@@H]1O,inactive,–
O=C(CS(=O)Cc1ccco1)NC/C=C\COc1cc(CN2CCCCC2)ccn1 (stereo not given),inactive,–
CC(=O)N[C@@H](CCC(=O)O)C(=O)O,inactive,–
C#CC(C)N(C)C(=O)Nc1ccc(Cl)cc1 (stereo not given),inactive,–
CCCC/C=C/C=C\C=O,inactive,–
CCNC(=O)C1CC(C)CCC1C(C)C (stereo not given),inactive,–
CCCCCCOc1ccccc1C(N)=O,inactive,–
COCCOC(=O)C1=C(C)NC(C)=C(C(=O)OC(C)C)C1c1cccc([N+](=O)[O-])c1 (stereo not given),inactive,–
CCCCCCCC/C=C\CCCCCCCC(=O)OCCCC,–,-3.36% [at 19 µM]
CCOC(=O)/C=C/c1ccccc1,inactive,–
COC(=O)CCc1ccc(OCC(O)CNC(C)C)cc1 (stereo not given),inactive,–
Nc1ncnc(Nc2ccccc2)n1,inactive,–
CCC(CC)CO,inactive,–
CC(C)(C)c1n[nH]c(=S)n(N)c1=O,inactive,–
CCCCCCCCC(=O)Cl,inactive,–
OCCC(F)(F)C(F)(F)C(F)(F)C(F)(F)C(F)(F)C(F)(F)C(F)(F)C(F)(F)F,inactive,–

SMILES,Potency,"activity change, negative = cytotoxicity"
O=C(CCNNC(=O)c1ccncc1)NCc1ccccc1,inactive,–
CC(N)C(=O)OC(C)(C)Cc1ccc(Cl)cc1 (stereo not given),inactive,–
c1ccc2nccnc2c1,inactive,–
CC(C)C[C@H](NC(=O)CNC(=O)[C@H](Cc1ccc(O)cc1)NC(=O)[C@H](CO)NC(=O)[C@H](Cc1c[nH]c2ccccc12)NC(=O)[C@H](Cc1cnc[nH]1)NC(=O)[C@@H]1CCC(=O)N1)C(=O)N[C@@H](CCCN=C(N)N)C(=O)N1CCC[C@H]1C(=O)NCC(N)=O (stereo in doubt),inactive,–
CCN(C)C(=O)Oc1cccc([C@H](C)N(C)C)c1,inactive,–
N[C@@H](COP(=O)(O)O)C(=O)O,–,0.527% [at 19 µM]
C[C@H](N)[C@H](O)c1cccc(O)c1,inactive,–
C[Si](C)(C)C,inactive,–
CC(=O)NCCCCCC(=O)O,inactive,–
COc1ccc2nc(SCc3ncc(C)c(OC)c3C)[nH]c2c1,inactive,–
CC(C)N(c1ccccc1)C(C)C,inactive,–
CC(=O)NCc1c(I)c(NC(C)=O)c(I)c(C(=O)O)c1I,inactive,–
O=C1O[C@@H]2[C@@H](O)[C@H](O)O[C@@H]2[C@H]1O,inactive,–
CCCOC(=O)C(C)O (stereo not given),inactive,–
CCOC(=O)[C@H](CCc1ccccc1)N[C@@H](C)C(=O)N1C(=O)N(C)C[C@H]1C(=O)O,inactive,–
O=C1CC(c2ccc(Cl)cc2)CC(=O)N1,inactive,–
Nc1nnc(-c2cccc(Cl)c2Cl)c(N)n1,inactive,–
OC[C@H](Cc1cccc(O)c1)[C@H](CO)Cc1cccc(O)c1,inactive,–
CCCCNC1CC(C)(C)NC(C)(C)C1,inactive,–
CCC(C=O)CC,inactive,–
